# Most compounds without a hit are left out; they make up all but 4.7% or so of the library.
# TRHR ag – activates the human TRH receptor | AID 493084 | TRHR cells, calcium flux fluo-8, FDSS agonist mode | 0.18% of 360,000 active | activation, % at 2 µM | P34981; note: 0% is about no effect
# Target sequence (P34981 whole entry, looked up): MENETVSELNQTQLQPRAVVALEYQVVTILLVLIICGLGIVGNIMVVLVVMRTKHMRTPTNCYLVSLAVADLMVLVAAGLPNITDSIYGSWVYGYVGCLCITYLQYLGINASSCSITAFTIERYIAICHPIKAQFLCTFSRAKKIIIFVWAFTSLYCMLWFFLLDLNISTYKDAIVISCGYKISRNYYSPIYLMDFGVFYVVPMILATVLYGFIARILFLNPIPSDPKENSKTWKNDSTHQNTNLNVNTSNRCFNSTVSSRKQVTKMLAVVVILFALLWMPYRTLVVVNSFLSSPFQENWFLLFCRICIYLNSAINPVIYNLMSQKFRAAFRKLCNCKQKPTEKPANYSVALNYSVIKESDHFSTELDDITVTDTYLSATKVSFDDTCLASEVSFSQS
#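 Fluo-8-loaded TRHR cells; 10 s baseline, compound added, kinetic Ca2+ fluorescence read 1/s, agonist mode.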
# TRHR enhancer – allosterically enhances the human TRH receptor | 0.66% of 360,000 active | AID 493056 | P34981 | enhancement, % at 2 µM | TRHR cells, fluo-8 calcium fluorescence, EC20 TRH enhancement; in the data active = enhancement above about 30%; note: 0% is about no effect
#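 TRHR-expressing cells loaded with fluo-8 calcium dye were read kinetically (ex 480/em 530) during compound addition, then stimulated with an EC20 of TRH (10 nM final). Enhancement of the Gq-mediated intracellular calcium response was scored.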
# D1 PAM – enhances dopamine response at the human D1 receptor. HEK293 TREx D1 cells, calcium flux, dopamine EC20 potentiation. potentiation, % at 10 µM. 0.036% of 360,000 active. AID 504651; in the data active = potentiation above about 30%; note: 0% is about no effect
# D1 antag – blocks dopamine activation of the human D1 receptor | 3.2% of 360,000 active | HEK293 TREx D1 cells, calcium flux, dopamine EC80; stronger effect = lower value | P21728 | activity change, negative = inhibition, % at 10 µM | AID 504652; in the data active = activity change below about -30%; note: % is set by controls: 0 for no effect and ±100 for the full control effect
#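 Cells carrying a force-coupled, tetracycline-inducible human D1 receptor report calcium flux. Each well gets a 10 s baseline, compound with 180 s monitoring, then an EC80 dopamine stimulus with a second 180 s kinetic read.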
# D1 ag – agonists of human D1 dopamine receptor | HEK293 T-REx D1 cells, calcium flux, agonist mode | activation, % at 2 µM | 1% of 360,000 active; note: 0% is about no effect
#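 Inducible HEK293 T-REx D1 cells, force-coupled to calcium signalling, were plated at 4000 cells/well with tetracycline and held overnight at 30 C. After no-wash calcium dye loading, compound-evoked calcium rise over 180 s flagged agonists.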
# Starred values were filed as active, the others as inactive; nt = no result shown. Cut-off read from the data, not from the text of the source, unless noted: active = activation above about 30%; inactive = the rest.
SMILES,TRHR ag,TRHR enhancer,D1 PAM,D1 antag,D1 ag
Cc1cc(NC(=O)c2cc(CC(C)C)on2)no1,0.3,1.5,3.9,12.4,-1.6
COCCCNC(=S)N1CCCN(c2nc3cc(C)c(C)cc3cc2C#N)CC1,-1.2,1.9,-1.1,6.8,-0.1
COc1cc(/C=N/NC(=O)CCN2CCN(C(c3ccccc3)c3ccccc3)CC2)ccc1O,-1.0,0.8,2.7,8.6,-0.6
CCc1ccc(S(=O)(=O)c2nnn3c2nc(Nc2ccc(NC(C)=O)cc2)c2sccc23)cc1,0.4,-5.9,-4.5,11.1,0.5
CCc1cccc(NC(=O)C2CCC(CNS(=O)(=O)c3ccc4c(c3)CCCC(=O)N4)CC2)c1 (stereo unspecified),0.1,3.6,-0.8,2.4,3.3
CC(C)(C)[C@H](NC(=O)c1ccc(N)c(Cl)c1)C(=O)N1CCC[C@H]1C(=O)N[C@H](C#N)Cc1nn[nH]n1,0.6,-6.1,-4.1,-0.4,1.9
COc1ccc(-c2nc(NC(=O)c3[nH]c(C)c(C(C)=O)c3C)sc2C)cc1,-0.1,1.2,-12.4,-90.6*,14.8
Nc1c(-c2nc(-c3cccs3)no2)nnn1-c1cccc(F)c1,1.3,12.4,1.2,9.0,3.1
COc1cc(OC)cc(-n2c(=O)c3ccccc3n(Cc3ccccc3C#N)c2=O)c1,-0.3,-1.3,0.4,2.9,2.2
O=C(Nc1ccc(-c2nc3ccccc3[nH]2)cc1)c1ccc(N2C(=O)CCC2=O)cc1,-0.4,0.7,-2.7,-50.2*,0.1
Oc1c(C(c2ccc(F)cc2)N2CCCC2)sc2nc(-c3ccco3)nn12 (stereo unspecified),0.2,-2.3,-2.5,nt,0.0
c1ccc(COc2ccc(OCCCCN3CCCC3)cc2)cc1,1.2,4.1,-5.6,-34.4*,35.2*
Cc1cc(C)n(CCCN2CCC(C(=O)Nc3cccc(-c4cccc(F)c4)c3)CC2)n1,1.2,-3.0,-7.6,-57.7*,34.0*
O=C(CCN1CCCCC1)NNC(=S)NC(=O)c1ccc(Br)cc1,-0.9,-1.0,-0.9,-36.1*,3.4
O=C(CCNS(=O)(=O)c1ccc(Br)cc1)NC1CCC(O)CC1 (stereo unspecified),0.8,3.9,-4.5,-31.4*,1.8
COc1ccccc1CNC(=O)C(NS(=O)(=O)c1cccs1)C(C)C (stereo unspecified),-0.9,-9.6,0.5,1.2,-1.7
Cc1ccc(C)c(N2CCN(CCCNC(=O)c3cnn(-c4ccc(F)cc4)c3C3CCN(C(=O)OC(C)(C)C)CC3)CC2)c1,-0.6,-6.0,-4.4,-32.1*,4.1
Cc1ccc(N2CC(NC(=O)C3CCCC3)CC2=O)cc1 (stereo unspecified),0.3,4.3,-0.1,nt,-1.6
Cc1ccc(NC(=O)CSCC(=O)Nc2ccc(N3CCOCC3)c(Cl)c2)cc1,-1.0,6.3,-4.2,-33.6*,5.4
O=C(c1ccc2c(c1)OCO2)N1CCC(Cc2ccccc2)CC1,-0.6,2.6,-4.8,-40.3*,7.5
CN(C(=O)CSc1nnc(COc2ccccc2F)n1N)C1CCS(=O)(=O)C1 (stereo unspecified),0.5,4.8,-5.2,11.9,7.1
COc1ccc(-c2cn3c(C)c(C(=O)N4CCc5ccccc5C4)sc3n2)cc1,-0.5,-1.4,-6.8,-30.6*,3.8
COc1ccc(Br)cc1C1CC(=O)N2CN(C)CSC2=C1C#N (stereo unspecified),0.0,-3.5,-8.3,-7.0,2.5
Cc1ccc(CNC(=O)C(NS(=O)(=O)c2ccc3nc(C)sc3c2)C(C)C)cc1 (stereo unspecified),-0.1,3.9,-2.2,2.4,3.0
Cc1ccc2cc(CN(CC3CCCO3)C(=S)NCc3ccco3)c(=O)[nH]c2c1C (stereo unspecified),0.6,34.0*,-11.9,2.0,3.0
SMILES,TRHR ag,TRHR enhancer,D1 PAM,D1 antag,D1 ag
CN1CCN(C2=Nc3cc(F)ccc3Cc3ccccc32)CC1,0.1,1.1,-3.1,-84.5*,8.5
N#CCC(CNc1ncc(C(F)(F)F)cc1Cl)OC(=O)c1ccc(Cl)cc1Cl (stereo unspecified),0.5,-2.0,-2.5,9.2,30.8*
O=C(Nc1ccc(N2CCCCC2)c(Cl)c1)c1ncn[nH]1,-0.5,12.0,1.1,1.5,39.2*
COCc1cc(C)nc2sc3c(c12)NC(c1ccc(NC(C)=O)cc1)N(c1ccc(C)cc1)C3=O (stereo unspecified),0.7,4.3,4.0,13.9,-0.7
Cc1ccc(NS(=O)(=O)c2cc(Br)cc3c2N(C(=O)C2CC2)CC3)cc1C,0.1,-5.0,-3.1,-22.8,4.3
Cc1cc(C(=O)COc2ccccc2Cl)c(C)n1-c1ccc2c(c1)OCO2,0.5,-1.9,-5.5,-0.2,2.1
Cc1nn(-c2ccc(F)cc2)c(-n2cccc2)c1C(=O)NCCCN1CCN(c2cccc(Cl)c2)CC1,0.2,2.1,-3.6,-33.0*,6.2
O=C(O)COc1ccc(/C=N/NC(=O)COc2nsnc2N2CCOCC2)cc1,-2.2,-2.6,-3.5,-4.6,3.4
COc1ccc(C(=O)Nc2nc3ccc(OC)cc3s2)cc1,0.0,-11.2,-1.8,-12.1,2.8
O=C(COC(=O)CCC(=O)c1ccc(F)cc1)Nc1cccc(S(=O)(=O)N2CCOCC2)c1,-0.2,32.6*,-0.3,-0.5,7.2
CCC(C)NC(=S)N1CCN(C(c2ccccc2)c2ccccc2)CC1 (stereo unspecified),-0.2,5.5,-4.5,-30.5*,-0.4
Nn1c(SCC(=O)Nc2ccc(F)c(F)c2)nnc1C1CCCCC1,-0.2,-1.9,-5.5,-52.6*,3.5
COc1cc(/C=N/NC(=O)c2sc3ccccc3c2Cl)ccc1OC(=O)c1ccc([N+](=O)[O-])cc1,0.6,-1.8,-5.3,-37.7*,1.3
Cc1c(NS(=O)(=O)N2CCCC2)c(=O)n(-c2ccccc2)n1C,-0.2,-2.0,-5.7,-52.5*,1.2
Cc1[nH]c2ccccc2c1/C=C/C(=O)c1ccncc1,-1.3,8.0,-5.5,6.6,54.7*
CCOc1ccccc1NC(=O)Nc1ccc(Cl)cc1,0.3,1.5,-2.4,0.2,15.5
O=C(NCCCN1CCN(c2ccccc2F)CC1)C1COc2ccccc2C1 (stereo unspecified),0.1,-1.4,-4.5,-34.4*,5.6
O=c1c2cccnc2[nH]c(=S)n1Cc1ccccc1,0.2,31.7*,3.6,-7.7,2.2
Cc1cccc2cc(CN(Cc3ccco3)C(=O)Nc3cccc(C#N)c3)c(Cl)nc12,2.6,-5.2,-7.6,-55.0*,14.1
C=C[C@@](C)(O)CC[C@@H]1[C@@]2(C)CCCC(C)(C)[C@@H]2CC[C@@]1(C)O,-0.7,-6.0,9.1,-1.2,48.8*
CCCCN(Cc1nc2ccccc2c(=O)[nH]1)C(=O)COc1ccc(F)cc1Cl,0.7,-1.0,-14.8,-41.7*,-0.9
Fc1ccc(-n2cc(-c3ccccc3)c3c(NN4CCOCC4)ncnc32)cc1,-1.0,0.3,-9.8,-32.9*,1.0
CC(C)c1ccccc1NC(=S)NC1CCN(Cc2ccccc2)CC1,1.2,2.1,-3.6,7.7,9.7
O=[N+]([O-])c1cn(-c2nc(-c3ccco3)cc(C(F)(F)F)n2)cn1,0.7,-2.9,-1.4,nt,62.3*

# Screens: PubChem, National Center for Advancing Translational Sciences (NCATS)
